Data from the supplement of paper PMC8728848.
Many of the other results were omitted from the sample, so the strongest signals are more common in it than they were.

Columns and labels:
Assay in all cases: glycan array binding signal (z-score within array); higher = stronger binding
Details in all cases: glycan notation: IUPAC condensed, linker removed
[1] = target: Fuc(a1-2)Gal(b1-3)GalNAc(b1-3)Gal
Outline: (§1)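 The Consortium for Functional Glycomics database supplied 3228 glycan arrays, of which those lacking an available protein sequence were dropped. The binding signal, a within-array Z-score, was averaged across arrays of the same protein sequence and across linkers. Negative scores can be read as non-binding.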

Fuc(a1-2)Gal(b1-3)GlcNAc = target: Fuc(a1-2)Gal(b1-3)GlcNAc
Outline: as §1

[2] = target: Fuc(a1-2)Gal(b1-4)GlcNAc(b1-2)Man(a1-3)[Fuc(a1-2)Gal(b1-4)GlcNAc(b1-2)Man(a1-6)]Man(b1-4)GlcNAc(b1-4)[Fuc(a1-6)]GlcNAc
Outline: as §1

[3] = target: Fuc(a1-2)Gal6S(b1-4)Glc6S
Outline: as §1

[4] = target: Fuc(a1-2)[Gal(a1-3)]Gal(b1-3)GalNAc(b1-3)Gal(a1-4)Gal(b1-4)Glc
Outline: as §1

[5] = target: Fuc(a1-2)[Gal(a1-3)]Gal(b1-4)[Fuc(a1-3)]Glc
Outline: as §1

[6] = target: Fuc(a1-2)[GalNAc(a1-3)]Gal(b1-3)GlcNAc(b1-2)Man(a1-3)[Fuc(a1-2)[GalNAc(a1-3)]Gal(b1-3)GlcNAc(b1-2)Man(a1-6)]Man(b1-4)GlcNAc(b1-4)[Fuc(a1-6)]GlcNAc
Outline: as §1

[7] = target: Fuc(a1-2)[GalNAc(a1-3)]Gal(b1-4)GlcNAc(b1-2)Man
Outline: as §1

[8] = target: Fuc(a1-3)[Gal(b1-4)]Glc6S
Outline: as §1

[9] = target: Fuc(a1-3)[Gal(b1-4)]GlcNAc(b1-2)Man(a1-3)[Fuc(a1-3)[Gal(b1-4)]GlcNAc(b1-2)Man(a1-6)]Man(b1-4)GlcNAc(b1-4)GlcNAc
Outline: as §1

[10] = target: Fuc(a1-3)[Gal(b1-4)]GlcNAc(b1-2)Man(a1-3)[Fuc(a1-3)[Gal(b1-4)]GlcNAc(b1-2)Man(a1-6)]Man(b1-4)GlcNAc(b1-4)[Fuc(a1-6)]GlcNAc
Outline: as §1

Gal(a1-3)Gal(b1-4)Glc = target: Gal(a1-3)Gal(b1-4)Glc
Outline: as §1

Gal(a1-3)GalNAc = target: Gal(a1-3)GalNAc
Outline: as §1

Gal(a1-4)Gal(b1-4)GlcNAc = target: Gal(a1-4)Gal(b1-4)GlcNAc
Outline: as §1

Gal(b1-3)Gal = target: Gal(b1-3)Gal
Outline: as §1

[11] = target: Gal(b1-3)GlcNAc(a1-3)Gal(b1-4)GlcNAc
Outline: as §1

Gal(b1-3)GlcNAc(b1-2)Man = target: Gal(b1-3)GlcNAc(b1-2)Man
Outline: as §1

[12] = target: Gal(b1-3)GlcNAc(b1-3)GalNAc
Outline: as §1

[13] = target: Gal(b1-4)GalNAc(b1-3)[Fuc(a1-2)]Gal(b1-4)GlcNAc
Outline: as §1

[14] = target: Gal(b1-4)GlcNAc(b1-2)Man(a1-3)[GlcNAc(b1-4)][Gal(b1-4)GlcNAc(b1-2)Man(a1-6)]Man(b1-4)GlcNAc(b1-4)GlcNAc
Outline: as §1

[15] = target: Gal(b1-4)GlcNAc(b1-2)[Gal(b1-4)GlcNAc(b1-6)]Man(a1-6)[Gal(b1-4)GlcNAc(b1-2)Man(a1-3)]Man(b1-4)GlcNAc(b1-4)GlcNAc
Outline: as §1

[16] = target: Gal(b1-4)GlcNAc(b1-3)Gal(b1-4)GlcNAc(b1-2)Man(a1-3)[Gal(b1-4)GlcNAc(b1-3)Gal(b1-4)GlcNAc(b1-2)Man(a1-6)]Man(b1-4)GlcNAc(b1-4)GlcNAc
Outline: as §1

Gal(b1-6)Gal = target: Gal(b1-6)Gal
Outline: as §1

Gal3S6S(b1-4)GlcNAc6S = target: Gal3S6S(b1-4)GlcNAc6S
Outline: as §1

Gal4S(b1-4)GlcNAc = target: Gal4S(b1-4)GlcNAc
Outline: as §1

[17] = target: GlcA3S(b1-3)Gal(b1-4)GlcNAc(b1-2)Man
Outline: as §1

GlcNAc(b1-3)Gal = target: GlcNAc(b1-3)Gal
Outline: as §1

[18] = target: GlcNAc(b1-3)Gal(b1-4)GlcNAc(b1-2)Man(a1-3)[GlcNAc(b1-3)Gal(b1-4)GlcNAc(b1-2)Man(a1-6)]Man(b1-4)GlcNAc(b1-4)[Fuc(a1-6)]GlcNAc
Outline: as §1

[19] = target: GlcNAc(b1-3)Gal(b1-4)GlcNAc(b1-2)[GlcNAc(b1-3)Gal(b1-4)GlcNAc(b1-6)]Man(a1-6)[GlcNAc(b1-3)Gal(b1-4)GlcNAc(b1-2)Man(a1-3)]Man(b1-4)GlcNAc(b1-4)GlcNAc
Outline: as §1

GlcNAc(b1-3)Man = target: GlcNAc(b1-3)Man
Outline: as §1

[20] = target: GlcNAc(b1-3)[GlcNAc(b1-6)]Gal(b1-4)GlcNAc
Outline: as §1

[21] = target: Man(a1-2)Man(a1-2)Man(a1-6)[Man(a1-3)]Man
Outline: as §1

[22] = target: Man(a1-3)[Man(a1-6)]Man(a1-6)[Man(a1-3)]Man
Outline: as §1

[23] = target: Neu5Ac(a2-3)Gal(b1-3)GlcNAc(b1-3)Gal(b1-4)GlcNAc
Outline: as §1

[24] = target: Neu5Ac(a2-3)Gal(b1-3)GlcNAc(b1-4)Gal(b1-4)Glc
Outline: as §1

[25] = target: Neu5Ac(a2-3)Gal(b1-3)[Fuc(a1-4)]GlcNAc(b1-3)Gal(b1-4)[Fuc(a1-3)]GlcNAc
Outline: as §1

[26] = target: Neu5Ac(a2-3)Gal(b1-4)GlcNAc(b1-3)Gal
Outline: as §1

[27] = target: Neu5Ac(a2-3)Gal(b1-4)GlcNAc(b1-3)Gal(b1-4)GlcNAc(b1-3)Gal(b1-4)GlcNAc(b1-2)Man(a1-3)[Neu5Ac(a2-3)Gal(b1-4)GlcNAc(b1-3)Gal(b1-4)GlcNAc(b1-3)Gal(b1-4)GlcNAc(b1-2)Man(a1-6)]GalNAc
Outline: as §1

[28] = target: Neu5Ac(a2-3)Gal(b1-4)[Fuc(a1-3)]GlcNAc(b1-6)[Neu5Ac(a2-3)Gal(b1-3)]GalNAc
Outline: as §1

[29] = target: Neu5Ac(a2-3)[GalNAc(b1-4)]Gal(b1-4)Glc
Outline: as §1

[30] = target: Neu5Ac(a2-6)Gal(b1-4)GlcNAc(b1-3)Gal(b1-4)GlcNAc(b1-6)[Gal(b1-3)]GalNAc
Outline: as §1

Neu5Ac(a2-8)Neu5Ac = target: Neu5Ac(a2-8)Neu5Ac
Outline: as §1

[31] = target: Neu5Ac(a2-8)Neu5Ac(a2-3)Gal(b1-3)GalNAc(b1-4)[Neu5Ac(a2-3)]Gal(b1-4)Glc
Outline: as §1

[32] = target: Neu5Ac(a2-8)Neu5Ac(a2-8)Neu5Ac(a2-3)Gal(b1-4)Glc
Outline: as §1

[33] = target: Neu5Ac(a2-8)Neu5Gc(a2-3)Gal(b1-4)GlcNAc
Outline: as §1

[34] = target: Neu5Gc(a2-8)Neu5Ac(a2-3)Gal(b1-4)GlcNAc
Outline: as §1

B1: Als1 (Candida albicans), P46590 (protein)
chain: KTITGVFDSFNSLTWSNAANYAFKGPGYPTWNAVLGWSLDGTSANPGDTFTLNMPCVFKYTTSQTSVDLTADGVKYATCQFYSGEEFTTFSTLTCTVNDALKSSIKAFGTVTLPIAFNVGGTGSSTDLEDSKCFTAGTNTVTFNDGDKDISIDVEFEKSTVDPSGYLYASRVMPSLNKVTTLFVAPQCENGYTSGTMGFSSSNGDVAIDCSNIHIGITKGLNDWNYPVSSESFSYTKTCTSNGIQIKYQNVPAGYRPFIDAYISATDVNQYTLAYTNDYTCAGSRLQSKPFTLRWTGYKNSDAGSNGIVIVATTRTVTDSTTAVTTLPFNPSVDKTKTIEILQPIPTTTITTSYVGVTTSYLTKTAPIGETATVIVDVPYHTTTTVTSEWTGTITTTTTRTNPTDSIDTVVVQVP
- glycan array binding signal (z-score) [1]: 3.32
- glycan array binding signal (z-score) (Fuc(a1-2)Gal(b1-3)GlcNAc): -0.524
- glycan array binding signal (z-score) [2]: 1.97
- glycan array binding signal (z-score) [3]: -0.25
- glycan array binding signal (z-score) [4]: -0.049
- glycan array binding signal (z-score) [5]: 0.021
- glycan array binding signal (z-score) [6]: -0.413
- glycan array binding signal (z-score) [7]: -0.488
- glycan array binding signal (z-score) [8]: 3.38
- glycan array binding signal (z-score) [9]: 0.227
- glycan array binding signal (z-score) [10]: 0.146
- glycan array binding signal (z-score) (Gal(a1-3)Gal(b1-4)Glc): -0.664
- glycan array binding signal (z-score) (Gal(a1-3)GalNAc): -0.407
- glycan array binding signal (z-score) (Gal(a1-4)Gal(b1-4)GlcNAc): -0.303
- glycan array binding signal (z-score) (Gal(b1-3)Gal): -0.458
- glycan array binding signal (z-score) [11]: -0.432
- glycan array binding signal (z-score) (Gal(b1-3)GlcNAc(b1-2)Man): 0.092
- glycan array binding signal (z-score) [12]: -0.05
- glycan array binding signal (z-score) [13]: -0.644
- glycan array binding signal (z-score) [14]: 8.37
- glycan array binding signal (z-score) [15]: 7.7
- glycan array binding signal (z-score) [16]: 4.19
- glycan array binding signal (z-score) (Gal(b1-6)Gal): -0.739
- glycan array binding signal (z-score) (Gal3S6S(b1-4)GlcNAc6S): 3.22
- glycan array binding signal (z-score) (Gal4S(b1-4)GlcNAc): 0.401
- glycan array binding signal (z-score) [17]: -0.192
- glycan array binding signal (z-score) (GlcNAc(b1-3)Gal): 4.47
- glycan array binding signal (z-score) [18]: -0.201
- glycan array binding signal (z-score) [19]: 4.37
- glycan array binding signal (z-score) (GlcNAc(b1-3)Man): -0.282
- glycan array binding signal (z-score) [20]: -0.361
- glycan array binding signal (z-score) [21]: -0.553
- glycan array binding signal (z-score) [22]: 1.09
- glycan array binding signal (z-score) [23]: -0.473
- glycan array binding signal (z-score) [24]: 4.25
- glycan array binding signal (z-score) [25]: -0.015
- glycan array binding signal (z-score) [26]: -0.274
- glycan array binding signal (z-score) [27]: 3.84
- glycan array binding signal (z-score) [28]: 2.16
- glycan array binding signal (z-score) [29]: -0.291
- glycan array binding signal (z-score) [30]: -0.05
- glycan array binding signal (z-score) (Neu5Ac(a2-8)Neu5Ac): -0.045
- glycan array binding signal (z-score) [31]: -0.627
- glycan array binding signal (z-score) [32]: -0.083
- glycan array binding signal (z-score) [33]: -0.049
- glycan array binding signal (z-score) [34]: 4.63
